Over roughly 33,000 sequences, “E-score (-0.5 to 0.5)” has its median near -0.01; the highest 2% begin near 0.26. Many of the other results were omitted from the sample, so the highest values are more common in it than they were.
These sequences were tested against Ste12 (UniProt P13574) (assay: PBM E-score (8-mer binding enrichment) (E-score (-0.5 to 0.5)); higher = stronger / more preferred TF binding). Details: protein concentration: 200 nM; construct: GST-DNA-binding domain.
Description: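 Universal 'all 10-mer' protein binding microarrays (Agilent AMADID 015681) probed with GST-tagged S. cerevisiae TFs (full-length or DBD) made by in vitro transcription/translation (PURExpress), about 100-200 nM. Bound TF was detected with fluorescent anti-GST. Each ungapped 8-mer (which stands for itself and its reverse complement) is scored by the PBM enrichment score (E-score), a modified Wilcoxon-Mann-Whitney statistic from -0.5 to +0.5, computed with the Universal PBM Analysis Suite. Scale: above 0.35 generally sequence-specific binding.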

Sequence of UniProt P13574 (P13574 whole entry, the tested form may be a part): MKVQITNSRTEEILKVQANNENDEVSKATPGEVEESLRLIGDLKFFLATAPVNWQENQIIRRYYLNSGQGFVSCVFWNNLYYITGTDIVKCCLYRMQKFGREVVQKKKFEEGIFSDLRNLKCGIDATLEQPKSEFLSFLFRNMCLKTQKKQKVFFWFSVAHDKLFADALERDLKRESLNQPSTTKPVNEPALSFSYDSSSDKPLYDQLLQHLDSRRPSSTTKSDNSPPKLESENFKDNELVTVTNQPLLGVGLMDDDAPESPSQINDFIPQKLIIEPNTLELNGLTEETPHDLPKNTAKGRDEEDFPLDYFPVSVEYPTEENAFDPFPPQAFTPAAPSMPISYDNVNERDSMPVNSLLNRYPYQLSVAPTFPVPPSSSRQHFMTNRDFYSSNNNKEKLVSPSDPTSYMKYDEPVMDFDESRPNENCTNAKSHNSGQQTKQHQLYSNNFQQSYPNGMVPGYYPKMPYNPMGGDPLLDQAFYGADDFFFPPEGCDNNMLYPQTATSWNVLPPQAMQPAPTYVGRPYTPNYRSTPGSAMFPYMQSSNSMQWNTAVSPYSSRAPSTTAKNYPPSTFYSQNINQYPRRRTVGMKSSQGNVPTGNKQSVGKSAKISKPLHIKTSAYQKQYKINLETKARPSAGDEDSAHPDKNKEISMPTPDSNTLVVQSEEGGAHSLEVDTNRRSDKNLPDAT

Sequence | PBM E-score
GGCAAAAA | 0.346
CTATGAAA | 0.211
CAATGTGC | -0.133
AATTTTAA | 0.318
ACCTTATG | 0.0329
GTATGAAA | 0.338
TTATAAAA | 0.268
AGGTTTTG | 0.0633
ATTATCCC | 0.0652
ATCACAGG | -0.0882
CTTTGAGA | 0.114
ATTAGGAC | -0.179
CGCCCCAA | 0.296
GTTGGTCA | 0.121
ATTTCAAC | 0.161
AATAATAC | 0.198
CCCATACG | -0.123
AAAGGTTC | -0.154
CGAAACAA | 0.349
ATTTTTGG | 0.183
TCGTTGCA | -0.0015
AAAGTTTC | 0.329
GGTGCGAA | 0.2
AATACAAA | 0.265
AAAATTTA | 0.085

Sequence | PBM E-score
AAACATAG | 0.205
AGCCTTAT | 0.0824
ATGTCTGG | 0.0356
AAAACACG | 0.304
GCAAGCAC | -0.125
CAATCTCC | -0.00169
GGGATAAA | 0.271
CCCAGACC | -0.0973
TGCGTCAA | 0.0654
GTGATCGA | 0.161
ACTTAGAT | -0.0771
ACCAACAG | -0.042
CAACACCG | -0.103
AAAGTGCG | 0.0163
CATAAGGC | -0.0753
CCCAGCGA | -0.0316
ATAAACTG | 0.302
GTTACAAA | 0.384
CTGGGGGC | -0.233
TAAAACAA | 0.261
AATAAACG | 0.0508
GGAAAATA | 0.255
CCTCGCAA | 0.18
CTTTATAA | 0.153
CCAGATCC | -0.149

Sequence | PBM E-score
AGGAGCAA | -0.108
GGATTGCA | 0.117
ACAGCTCG | -0.157
GAATGATA | 0.309
CCCTCCAC | -0.0433
AAATGATA | 0.292
ACTGAGCA | -0.119
ACGCTCGG | -0.0861
GCTTGTGA | -0.0847
CATGTTGC | -0.0677
AGTAAAAA | 0.214
CCGAAACC | 0.142
ACATGGAC | -0.00801
AGTTTCTC | -0.0852
TGGTGCAA | -0.18
GAATATAA | 0.161
ATTCGTAA | 0.166
AACACTGG | -0.00819
AGAGTCTC | -0.00303
ATTGTTTG | 0.184
AAAAATCA | 0.254
GTTCAAAA | 0.107
CGAATTAG | 0.095
TCAGTCAA | -0.0289
GTGTAACA | 0.319

Sequence | PBM E-score
TATGGAAA | 0.292
CCGTTTCG | 0.164
ATATTTAC | 0.219
CGCCCCAC | 0.272
CTTTGAAC | 0.0927
GAAAATTA | 0.206
TACTTCCA | 0.0198
CTAGTTGA | 0.175
CCGAATAG | -0.0705
TGTAACAA | 0.333
CCTTTTTA | 0.051
ACCCCACG | -0.159
CCGAATTC | -0.00494
ACTCGAAT | -0.144
CTATATAC | 0.162
CCCAAAGA | 0.18
AAATTGTA | 0.048
ACAGCCAG | -0.178
ATAGGATG | 0.149
TAAACTAA | 0.148
ATTCGAAT | 0.268
AACACTCG | 0.0544
AAACGGAG | 0.0885
GTGTGAGA | 0.0959
ATATAGAT | 0.179

Sequence | PBM E-score
CGACGCAG | -0.237
TGTTACAA | 0.387
GTAACAGA | 0.334
AAAACAAG | 0.104
ATGGAAAA | 0.186
ATTGCCCC | 0.0929
ATAAAAAC | 0.134
ACCGCCCT | -0.00709
GCCTGTTA | 0.00489
CTGTGAGA | -0.0675
GATTTAAA | 0.113
AGACGCGG | 0.0721
AGGCCATA | -0.245
GCCCGCCC | 0.257
TAACGATA | 0.138
GGGTTTCA | 0.435
AAAAAGAC | 0.153
CTTTAAAC | 0.0682
ATGGAAAC | 0.263
GTTACAAC | 0.289
GAATGAGC | -0.0246
ATGAAACA | 0.495
CACTATGC | -0.0894
GGTTACAA | 0.284
AGCCATGG | -0.192

Sequence | PBM E-score
AGCGGGGA | 0.111
CCTTTTCG | 0.19
CCCGTCAC | 0.0322
GAAGGTTA | -0.115
GGCTGAAA | 0.27
ACAACTTA | 0.053
CAATGAAA | 0.258
ACCAAAAT | 0.254
AGTTTCAA | 0.307
AGATGAAC | 0.098
CGCTGAGC | -0.154
GCTCGCCA | -0.0532
CACGTTTC | 0.285
AGATGGCT | -0.0505
ACCAACAA | 0.269
AACAACTA | -0.00598
AGTAAACA | 0.0888
ATGTTTGC | 0.0377
CTATTTTA | 0.232
ATCAATTC | 0.0349
ATGTCTCC | -0.0509
CGTTTTCA | 0.132
ACATCTAA | 0.114
CTGTGAAG | 0.00467
TCTACAAA | 0.138

Sequence | PBM E-score
ATCGTTTG | 0.0575
ACGCTGTG | -0.038
ACCATACG | -0.0611
CGCGGGAA | 0.161
CAACCTAA | 0.0543
TGTTAAAA | 0.168
GCTTATTA | 0.0471
ACCCCTGA | 0.128
ATAGCATA | -0.011
AGGGGCGC | 0.0204
CACACCCG | 0.0642
ACAAACAG | 0.125
ATGACATA | 0.222
GGCCACAA | 0.0783
AGAACAAG | 0.0467
ATTTAATC | 0.209
CACGCGTG | 0.221
CAATATAA | 0.316
CTTGTTAC | 0.129
ATGTCTCA | 0.289
GCCCCCAA | -0.0804
CGGCTGAA | -0.0336
ATGGGTTC | -0.094
CCCAGCGG | -0.192

Reference: the supplement of paper PMC3334620
